Several values for one entry are separate records, joined by “and”; a condition that tells them apart may be missing. Equal values may be shown once. Inconclusive results are not listed. Activity calls are given as the source filed them. The call rests on the fitted dose curve; in most records, active means well fitted inhibition curve with a large enough effect in the repeat runs; inconclusive means weak or mixed curves; inactive means no such curve, though single readings can be large or run the other way.
target: Cytochrome P450 2D6 (Homo sapiens) (UniProt P10635); assay: Cytochrome P450 Family 2 Subfamily D Member 6 (CYP2D6) small molecule antagonists: luciferase reporter qHTS assay (AID 1671196); settings: P450-Glo CYP2D6 enzyme assay, luciferin luminescence, 1 h; series mostly up to 115 µM; activity change, negative = inhibition: at the top concentration; further: nearly all actives have a fitted effect of over 50% in size
In short: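 Quantitative HTS of Tox21 chemicals against CYP2D6 using a luminescent proluciferin substrate. After NADPH addition, 1 h room-temperature reaction; luminescence recorded 20 min post detection reagent.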
On the % scale 0 is the no-effect control and ±100 the full control effect; potency means the concentration at half of the fitted maximal effect.

Sequence of Cytochrome P450 2D6 (Homo sapiens) (P10635 whole entry, looked up): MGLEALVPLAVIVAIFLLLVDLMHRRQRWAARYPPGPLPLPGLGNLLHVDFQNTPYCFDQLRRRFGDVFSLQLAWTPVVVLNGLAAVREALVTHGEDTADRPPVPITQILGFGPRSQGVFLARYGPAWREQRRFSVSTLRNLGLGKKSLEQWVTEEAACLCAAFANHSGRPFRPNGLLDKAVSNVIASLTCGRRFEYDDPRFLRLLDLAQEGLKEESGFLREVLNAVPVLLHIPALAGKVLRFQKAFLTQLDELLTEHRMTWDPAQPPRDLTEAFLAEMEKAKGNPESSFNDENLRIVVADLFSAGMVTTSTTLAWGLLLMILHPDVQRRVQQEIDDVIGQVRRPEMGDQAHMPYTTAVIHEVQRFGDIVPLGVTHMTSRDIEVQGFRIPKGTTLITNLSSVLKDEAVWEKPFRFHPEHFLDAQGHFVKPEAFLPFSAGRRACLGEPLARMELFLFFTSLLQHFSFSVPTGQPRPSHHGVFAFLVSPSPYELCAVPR

Row | SMILES | activity change, negative = inhibition | Potency
1 | C=C(Cl)Cl | -14% (inactive) | –
2 | CCOC(=O)c1cn2nc(OP(=S)(OCC)OCC)cc2nc1C | – | 25.2 µM (active)
3 | O=C(O)C(F)(F)C(F)(F)C(F)(F)C(F)(F)C(F)(F)F | -20.8% (inactive) | –
4 | O=C(O)c1ccc(=O)[nH]c1 | 1.55% [at 53 µM] (inactive) | –
5 | CC(Oc1cc(Cl)c(Cl)cc1Cl)C(=O)O (stereo not drawn) | 2.54% (inactive) | –
6 | COc1cc(CC(C)N)c(OC)cc1Br (stereo not drawn) | – | 26 µM (active)
7 | O=C(CCl)CCl | -27.2% (inactive) | –
8 | CCCCC(CC)COC(=O)c1c(Br)c(Br)c(Br)c(Br)c1C(=O)OCC(CC)CCCC (stereo not drawn) | -13.2% [at 53 µM] (inactive) | –
9 | O=P(OCC(Br)CBr)(OCC(Br)CBr)OCC(Br)CBr (stereo not drawn) | – | 20.3 µM (active) and 26.8 µM (active)
10 | O=C(Cl)OCCOCCOC(=O)Cl | – | 79.6 µM (active)
11 | N#CC(C#N)=Cc1ccc(O)c(O)c1 | -22.2% [at 53 µM] (inactive) | –
12 | CC(C)(C)N(NC(=O)c1ccc(Cl)cc1)C(=O)c1ccccc1 | -27.2% (inactive) | –
13 | C[Si](Cn1cncn1)(c1ccc(F)cc1)c1ccc(F)cc1 | – | 26 µM (active) and 31.7 µM (active)
14 | COc1cc(C[C@@H](C)N)c(OC)cc1Br | – | 11.6 µM (active)
15 | C[C@H]1[C@@H]2Cc3ccc(O)cc3[C@@]1(C)CCN2C | – | 33.9 µM (active)
16 | CNC(=O)Oc1cccc(N=CN(C)C)c1 | – | 79.6 µM (active)
17 | O=[N+]([O-])c1cc(Cl)c(Cl)cc1Cl | -7.29% (inactive) | –
18 | CCOC(C(=O)OCCN(C)C)(c1ccccc1)c1ccccc1 | – | 2.75 µM (active)
19 | CCCCCCCCCCCC[N+](C)(C)CCOc1ccccc1 | – | 3.56 µM (active) and 4.36 µM (active)
20 | COC(=O)Cc1ccccc1 | -9.68% (inactive) | –
21 | CCCCC#N | -15.2% (inactive) | –
22 | ClCc1ccccc1Cl | -12.3% (inactive) | –
23 | CC(C)(C#N)C(C)(C)C#N | -18.5% (inactive) | –
24 | COc1ccc(C(=O)c2c(C)n(CCN3CCOCC3)c3ccccc23)cc1 | – | 15.5 µM (active)
25 | Nc1c(Br)cc(Br)c2c1C(=O)c1ccccc1C2=O | 0.314% [at 23.6 µM] (inactive) | –
26 | C=CCOC(=O)C(C)(C)OC(=O)c1cc(-n2c(=O)cc(C(F)(F)F)n(C)c2=O)ccc1Cl | – | 27.7 µM (active)
27 | CC(CC(C(N)=O)(c1ccccc1)c1ccccc1)N(C)C (stereo not drawn) | – | 6.17 µM (active)
28 | CC(C)(C)NCC(O)c1cc(Cl)c(N)c(C(F)(F)F)c1 (stereo not drawn) | – | 15.5 µM (active)

Reference: PubChem BioAssay (Tox21)
